# From PubChem
# Hits are enriched below; roughly 12% of the tested compounds scored in any of these assays.
# Lmaj promast = Leishmania major promastigote growth inhibition, primary screen; Leishmania major promastigotes, resazurin fluorescence viability; inhibition, % at 10 µM; 9% of 200,000 active; AID 1063, 2008; in the data active = inhibition above about 50%;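 note: promastigotes grown with compound for 44 hours at 28 °C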
# Arbovirus anti = antivirals against arbovirus infection, primary screen, cell-based, full library, 10K replicate subset. arbovirus infection cell-based antiviral screen. inhibition, % at 10 µM. 0.37% of 200,000 active. AID 1251, 2008; in the data active = inhibition above about 30%
# CHOP inh = inhibitors of CHOP promoter induction, primary screen, cell-based, unfolded protein response, luciferase reporter; CHO-K1 CHOP-promoter luciferase, tunicamycin-induced, 15-18 h; inhibition, % at 10 µM; 3.8% of 220,000 active; AID 2732, 2010;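 active = compounds that reduced the stress-induced luciferase reporter signal by more than about 70% of percent inhibition, limit read from the data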;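 note: 0% = tunicamycin plus vehicle and 100% = wells without tunicamycin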
# WT yeast gro inh = growth inhibition of WT strain, primary screen, mitochondrial fusion inhibitor project, WT and mutant strains, chemical genetic; mitochondrial fusion phenotypic screen; inhibition, % at 10 µM; 2.1% of 190,000 active; AID 1362, 2008; in the data active = inhibition above about 58%; tested in S. cerevisiae
# The depositor's hits bear a star; x = no result shown.
SMILES,Lmaj promast,Arbovirus anti,CHOP inh,WT yeast gro inh
O=S(=O)(Cc1ccccc1)N1CCC(N2CCN(c3ccccc3)CC2)CC1,98*,-8,19,4
CCc1c(C)sc2nc(C(C)C)nc(SCC(=O)N3CCc4ccccc4C3)c12,-4,-17,52,61*
CCOc1ccc(-c2nnc(SCc3nnc(-c4ccccc4)o3)n2-c2ccccc2F)cc1,99*,16,36,14
COc1ccc(Cl)cc1S(=O)(=O)N1CCN(C)CC1,-6,2,-12,-7
CS(=O)(=O)C1=NSC2=NC(=O)/C(=C\c3cccn3-c3ccccc3Cl)C(=N)N21,-8,51*,-9,8
Cc1ccc(S(=O)(=O)N(CC(=O)Nc2ccccc2C(=O)O)c2ccc(Cl)cc2)cc1,-5,-2,16,9
Cn1c(-c2sccc2OCc2ccc(Cl)cc2Cl)n[nH]c1=S,20,-2,-5,64*
COc1cc(/C=N/NC(=O)COc2cc(C)cc(C)c2)ccc1OS(=O)(=O)c1ccc(C)cc1,-2,-20,41,11
COc1ccc(C(=O)NC2CCCCCC2)cc1S(=O)(=O)N1CCCc2ccccc21,94*,-4,4,33
COc1ccc(OC(=O)c2cccc([N+](=O)[O-])c2)c(C(=O)/C=C/c2cccs2)c1,73*,-4,-14,12
CCOC(=O)c1sc(Nc2ccc(C)cc2C)nc1C,6,-7,93*,x
CN1CCN(c2ccc(S(=O)(=O)N3CCCCC3)cc2[N+](=O)[O-])CC1,39,4,3,-4
COc1ccc(/C=N/OCC(=O)NC(c2ccccc2)c2ccccc2)cc1OC,100*,8,41,-3
O=C(NCCc1c[nH]c2ccccc12)C(=O)NCC1OCCN1S(=O)(=O)c1ccc(Cl)cc1 (centres undefined),54*,5,36,-6
COc1ccc(CN2CCNC(=O)C2CC(=O)N2CCCO2)c(OC)c1 (centres undefined),-4,-4,-2,-2
COC(=O)N/N=C/c1c(C)c(C(=O)c2ccc(F)cc2)n2ccccc12,7,-10,8,-8
O=C(N/N=C\c1ccco1)Nc1cccc(Cl)c1,63*,6,-9,0
O=C(Nc1ccccc1C(=O)O)c1ccc2ccccc2n1,4,42*,0,-7
CCOc1ccc(-n2nc3ccc(NC(=O)c4ccc5c(c4)OCCO5)cc3n2)cc1,-3,-5,76*,-13
Cc1cc(N/N=C/c2ccc(Cl)cc2Cl)nc(NCc2ccccc2)n1,62*,-22,17,83*
O=C(COC(=O)C1CCCCC1)Nc1ccccc1OC(F)F,-7,8,10,2
COc1cc(CCCN2C(=S)NC[C@@H]2c2ccccc2)cc(OC)c1OC,6,8,2,11
O=C(c1ccccc1)c1nn(-c2ccccc2)c(=O)cc1C(F)(F)F,11,-21,24,51
COc1ccc(C2CC(c3ccc(Br)cc3)Nc3nc(N)nn32)cc1 (centres undefined),9,7,37,-5
Cc1cccn2c(=O)c(C=O)c(N3CCSCC3)nc12,x,x,4,x
SMILES,Lmaj promast,Arbovirus anti,CHOP inh,WT yeast gro inh
CCCCN(C(=N)N1CCCCC1)c1nc(C)c([N+](=O)[O-])c(=O)[nH]1,-1,0,23,0
COc1ccc(CCN2CC(C#N)=C3c4cc(OC)c(OC)cc4CCN3C2)cc1OC,95*,1,14,8
CCCC1=C(C(=O)OCC)C(c2ccncc2)n2ncnc2N1 (centres undefined),7,15,9,-11
CC(=O)c1cc(-c2ccccc2)n(CCC(=O)NC2CCCCCCC2)c1C,7,-11,51,40
CN(c1ccc(O)cc1)c1nc(-c2cccs2)cs1,42,1,60,67*
CCOC(=O)C[n+]1c(C)ccc2c1CCC2,-4,2,0,-32
Cc1ccc(Nc2nc(-c3cccs3)cs2)nc1,35,14,25,69*
CN(C)CCCOc1nc2c(c(=O)n(C)c(=O)n2C)n1C,2,4,20,-3
Cc1ccc(CSc2nnc(-c3ccc(NS(=O)(=O)c4ccccc4)cc3)o2)cc1,0,-29,71*,14
O=C1N/C(=C/c2cccs2)C(=O)N1Cc1ccc(Br)cc1,2,-9,-2,-5
CCOC(=O)c1ccc(NC(=O)CSc2nnc(NC(=O)c3ccc(S(=O)(=O)N4CCOCC4)cc3)s2)cc1,91*,-3,32,2
O=C(NNC(=O)c1ccc(F)cc1)C(=O)N1CCCCC1,95*,1,-21,-3
CCNC(=O)Cn1cc(C(F)(F)F)cc(Cl)c1=O,x,x,7,x
CCOC(=O)c1c(C)n(C)c2ccc(O)c(CN(CC)CC)c12,62*,10,-8,-16
O=C(COc1ccc(Cl)cc1Br)NNC(=O)C(=O)N1CCCCC1,-11,-6,42,-3
Cn1c2ccccc2c(=O)c2c(=O)n(C3CCCCC3)c(-c3ccco3)nc21,32,-38,63,25
CC(C)(C)n1nnnc1CN(Cc1ccco1)Cc1cc2cc3c(cc2[nH]c1=O)OCO3,1,5,19,3
CC1(C)C2CC=C(/C=N/NC(=S)NCCc3ccccc3)C1C2 (centres undefined),87*,-13,36,66*
CN=C1S/C(=C\c2ccc(N3CCOCC3)cc2C)C(=O)N1C,37,-6,2,-18
Cc1ccc(C)c(NC(=O)CN(C)C(=O)[C@@H](NC(=O)c2ccc(C(C)(C)C)cc2)C(C)C)c1,45,3,83*,6
CCCCN(C)Cc1c(C)[nH]c2c(Cl)cccc2c1=O,100*,6,-9,5
Cc1nn(CC(=O)Nc2ccc(Cl)c(S(=O)(=O)N(C)C)c2)c(C)c1[N+](=O)[O-],31,2,4,12
CCOC(=O)c1c(C)oc2c1c(C(c1cccnc1)N1CCCCC1)c(O)c1ccccc12 (centres undefined),98*,-46,17,71*
O=S1(=O)N=C(N(Cc2cccs2)c2ccc(O)cc2)c2ccccc21,4,1,16,7
O=[N+]([O-])c1ccc(NCCCNS(=O)(=O)c2ccc(Cl)cc2)c(Cl)c1,94*,7,82*,60*
SMILES,Lmaj promast,Arbovirus anti,CHOP inh,WT yeast gro inh
Cc1ccc(C(=O)N/C(N)=N/c2nc3ccccc3o2)cc1,-1,-10,38,13
Cc1onc(-c2c(F)cccc2Cl)c1C(=O)Nc1sc2c(c1C(N)=O)CCC2,63*,-17,56,67*
O=C(N/N=C/c1ccc([N+](=O)[O-])cc1)c1ccc(COc2ccccc2-c2ccccc2)cc1,90*,-18,5,8
Fc1ccccc1NC(=S)Nc1ccc(Br)cc1,7,17,12,62*
c1ccc(-c2csc3ncnc(NCCN4CCOCC4)c23)cc1,0,17,36,1
O=C(O)C(Cc1ccccc1)n1c(=S)[nH]c2ccccc2c1=O (centres undefined),-5,6,-1,-4
C(=C\c1ccccc1)/CSc1nnc(-c2cnccn2)n1Cc1ccco1,100*,2,6,6
Cc1cc(C(C)(C)C)cc(C)c1S(=O)(=O)N1CC(=O)Nc2ccccc21,x,x,5,x
Cc1cc(Sc2nc(NC(C)C)nc(NC(C)C)n2)nc(Cl)n1,0,13,24,12
Cc1c(Cl)cccc1Nc1nc(N)nc(CN2CCc3ccccc3C2)n1,89*,-33,22,36
COC(=O)CSc1nnc(-c2sc3ccccc3c2Cl)o1,-6,4,70*,8
